Reference: the supplement of paper PMC6897291
Counter-ions that a name gives are not always drawn.

Assays:
U-2932 [1] = test: growth inhibition by drug alone (1 - RLU/untreated control) (fraction); higher = stronger inhibition; conditions: 177Lu-lilotomab satetraxetan 0 ug/ml
In short: (§1)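 RIVA or U-2932 cells, untreated or pretreated 18 h with a radiolabelled anti-CD37 antibody conjugate (~600 MBq/mg; 0.5 µg/ml RIVA, 1 µg/ml U-2932), were washed and seeded at 3,000 cells/well on plates pre-printed with the Selleck Cambridge Cancer Compound library. Doses were 10/100 nM (RIVA) or 10/1,000 nM (U-2932). RealTime-Glo luminescence was read daily from day 3 after 1 h at 37°C. Growth inhibition is 1 − RLU/mean of 48 untreated no-drug wells per plate.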

RIVA [2] = test: as above; conditions: 177Lu-lilotomab satetraxetan 0 ug/ml
In short: as §1

U-2932 [3] = test: growth inhibition by drug plus 177Lu-lilotomab satetraxetan (1 - RLU/untreated control) (fraction); higher = stronger inhibition; conditions: 177Lu-lilotomab satetraxetan 1 ug/ml
In short: as §1

RIVA [4] = test: as above; conditions: 177Lu-lilotomab satetraxetan 0.5 ug/ml
In short: as §1

| Compound | growth inhibition by drug alone (U-2932 [1]; 10 nM, time (day): 3) | growth inhibition by drug alone (U-2932 [1]; 10 nM, time (day): 4) | growth inhibition by drug alone (U-2932 [1]; 10 nM, time (day): 5) | growth inhibition by drug alone (U-2932 [1]; 10 nM, time (day): 6) | growth inhibition by drug alone (U-2932 [1]; 1000 nM, time (day): 3) | growth inhibition by drug alone (U-2932 [1]; 1000 nM, time (day): 4) | growth inhibition by drug alone (U-2932 [1]; 1000 nM, time (day): 5) | growth inhibition by drug alone (U-2932 [1]; 1000 nM, time (day): 6) | growth inhibition by drug alone (RIVA [2]; 10 nM, time (day): 3) | growth inhibition by drug alone (RIVA [2]; 10 nM, time (day): 4) | growth inhibition by drug alone (RIVA [2]; 10 nM, time (day): 5) | growth inhibition by drug alone (RIVA [2]; 10 nM, time (day): 6) | growth inhibition by drug alone (RIVA [2]; 100 nM, time (day): 3) | growth inhibition by drug alone (RIVA [2]; 100 nM, time (day): 4) | growth inhibition by drug alone (RIVA [2]; 100 nM, time (day): 5) | growth inhibition by drug alone (RIVA [2]; 100 nM, time (day): 6) | growth inhibition by drug plus 177Lu-lilotomab satetraxetan (U-2932 [3]; 10 nM, time (day): 3) | growth inhibition by drug plus 177Lu-lilotomab satetraxetan (U-2932 [3]; 10 nM, time (day): 4) | growth inhibition by drug plus 177Lu-lilotomab satetraxetan (U-2932 [3]; 10 nM, time (day): 5) | growth inhibition by drug plus 177Lu-lilotomab satetraxetan (U-2932 [3]; 10 nM, time (day): 6) | growth inhibition by drug plus 177Lu-lilotomab satetraxetan (U-2932 [3]; 1000 nM, time (day): 3) | growth inhibition by drug plus 177Lu-lilotomab satetraxetan (U-2932 [3]; 1000 nM, time (day): 4) | growth inhibition by drug plus 177Lu-lilotomab satetraxetan (U-2932 [3]; 1000 nM, time (day): 5) | growth inhibition by drug plus 177Lu-lilotomab satetraxetan (U-2932 [3]; 1000 nM, time (day): 6) | growth inhibition by drug plus 177Lu-lilotomab satetraxetan (RIVA [4]; 10 nM, time (day): 3) | growth inhibition by drug plus 177Lu-lilotomab satetraxetan (RIVA [4]; 10 nM, time (day): 4) | growth inhibition by drug plus 177Lu-lilotomab satetraxetan (RIVA [4]; 10 nM, time (day): 5) | growth inhibition by drug plus 177Lu-lilotomab satetraxetan (RIVA [4]; 10 nM, time (day): 6) | growth inhibition by drug plus 177Lu-lilotomab satetraxetan (RIVA [4]; 100 nM, time (day): 3) | growth inhibition by drug plus 177Lu-lilotomab satetraxetan (RIVA [4]; 100 nM, time (day): 4) | growth inhibition by drug plus 177Lu-lilotomab satetraxetan (RIVA [4]; 100 nM, time (day): 5) | growth inhibition by drug plus 177Lu-lilotomab satetraxetan (RIVA [4]; 100 nM, time (day): 6) |
| --- | --- | --- | --- | --- | --- | --- | --- | --- | --- | --- | --- | --- | --- | --- | --- | --- | --- | --- | --- | --- | --- | --- | --- | --- | --- | --- | --- | --- | --- | --- | --- | --- |
| CN(C)Cc1ccc(-c2nc3cccc4c3n2CCNC4=O)cc1 | 0.121 | 0.0696 | -0.0285 | -0.000931 | 0.038 | 0.056 | -0.00883 | -0.203 | -0.0131 | 0.0265 | -0.0439 | -0.223 | -0.0162 | 0.0398 | 0.00266 | -0.0877 | 0.00803 | 0.0491 | 0.0539 | 0.0786 | 0.0336 | 0.127 | 0.116 | 0.183 | 0.564 | 0.632 | 0.638 | 0.652 | 0.585 | 0.642 | 0.654 | 0.657 |
| COc1ccc(/C=C\c2cc(OC)c(OC)c(OC)c2)cc1O [Combretastatin A4] | 0.967 | 0.973 | 0.979 | 0.983 | 0.965 | 0.975 | 0.981 | 0.985 | 0.953 | 0.965 | 0.971 | 0.975 | 0.924 | 0.936 | 0.954 | 0.964 | 0.971 | 0.978 | 0.983 | 0.986 | 0.965 | 0.979 | 0.985 | 0.988 | 0.964 | 0.976 | 0.98 | 0.984 | 0.936 | 0.949 | 0.963 | 0.971 |
| CNCc1ccc(-c2[nH]c3cc(F)cc4c3c2CCNC4=O)cc1 | 0.062 | 0.0535 | 0.0443 | 0.155 | 0.0442 | 0.0462 | 0.0516 | 0.0343 | -0.0585 | -0.0309 | -0.0988 | -0.165 | -0.0509 | -0.0204 | -0.0791 | -0.0893 | 0.05 | 0.0426 | 0.0882 | 0.222 | 0.0393 | 0.0885 | 0.124 | 0.238 | 0.384 | 0.514 | 0.55 | 0.578 | 0.507 | 0.54 | 0.574 | 0.57 |
| CNNCc1ccc(C(=O)NC(C)C)cc1 [Procarbazine hydrochloride (Matulane)] | 0.123 | 0.0702 | -0.0853 | -0.113 | 0.0616 | 0.0673 | 0.00725 | -0.144 | – | – | – | – | – | – | – | – | 0.0466 | 0.103 | 0.15 | 0.195 | 0.0453 | 0.108 | 0.126 | 0.177 | – | – | – | – | – | – | – | – |
| CN(C)C/C=C/C(=O)Nc1cc2c(Nc3ccc(F)c(Cl)c3)ncnc2cc1O[C@H]1CCOC1 [Afatinib (BIBW2992)] | 0.0755 | 0.0672 | 0.0124 | -0.039 | 0.0101 | 0.0989 | 0.0569 | 0.0902 | 0.0532 | -0.016 | -0.0806 | -0.333 | -0.091 | -0.147 | -0.146 | -0.262 | 0.0397 | 0.0532 | 0.0798 | 0.0941 | -0.123 | 0.0652 | 0.0526 | 0.121 | 0.437 | 0.523 | 0.544 | 0.558 | 0.389 | 0.492 | 0.493 | 0.456 |
| Nc1ccc(C(=O)Nc2cccc(-c3nc(N4CCOCC4)c4oc5ncccc5c4n3)c2)cn1 | 0.123 | 0.0927 | 0.0179 | -0.0139 | 0.195 | 0.203 | 0.118 | 0.206 | – | – | – | – | – | – | – | – | 0.00496 | 0.0368 | 0.0937 | 0.133 | 0.163 | 0.259 | 0.223 | 0.329 | 0.467 | 0.548 | 0.558 | 0.579 | 0.541 | 0.566 | 0.558 | 0.533 |
| COCC[n+]1c2c(n(Cc3cnccn3)c1C)C(=O)c1ccccc1C2=O | 0.948 | 0.947 | 0.963 | 0.974 | 0.989 | 0.989 | 0.989 | 0.989 | – | – | – | – | – | – | – | – | 0.945 | 0.95 | 0.969 | 0.977 | 0.988 | 0.988 | 0.989 | 0.991 | 0.988 | 0.985 | 0.986 | 0.986 | 0.986 | 0.989 | 0.989 | 0.989 |
| CC[C@H]1OC(=O)[C@H](C)[C@@H](O[C@H]2C[C@@](C)(OC)[C@@H](O)[C@H](C)O2)[C@H](C)[C@@H](O[C@@H]2O[C@H](C)C[C@H](N(C)C)[C@H]2O)[C@](C)(O)C[C@@H](C)CN(C)[C@H](C)[C@@H](O)[C@]1(C)O [Azithromycin (Zithromax)] | 0.204 | 0.13 | 0.0304 | -0.0338 | 0.0821 | 0.11 | 0.0532 | -0.0307 | – | – | – | – | – | – | – | – | 0.138 | 0.178 | 0.198 | 0.299 | 0.0676 | 0.168 | 0.163 | 0.224 | 0.526 | 0.619 | 0.633 | 0.639 | 0.499 | 0.586 | 0.576 | 0.561 |
| Cc1cn(-c2cc(NC(=O)c3ccc(C)c(Nc4nccc(-c5cccnc5)n4)c3)cc(C(F)(F)F)c2)cn1 [Nilotinib (AMN-107)] | 0.0488 | 0.0185 | -0.0493 | -0.187 | -0.0166 | 0.0185 | -0.0481 | -0.136 | -0.0335 | -0.0957 | -0.159 | -0.318 | -0.122 | -0.118 | -0.0918 | -0.17 | -0.0417 | -0.0287 | -0.0436 | 0.0203 | -0.141 | -0.0418 | -0.0875 | -0.155 | 0.372 | 0.516 | 0.522 | 0.537 | 0.362 | 0.471 | – | – |
